Shown are actives, neighbours in structure and some others; about 6.8% of the full set was active somewhere.
Pf Dd2 growth: P. falciparum Dd2 growth inhibition | SYBR Green, 72 h; stronger effect = lower value | activity change, % at 10 µM | actives 2.3% (n = 94,000) | AID 1159554; in the data active = activity change below about -80%; inconclusive = no clear call, values can overlap the other calls
C diff HTS: inhibitors of Clostridium difficile growth. growth activity, negative = inhibition, % at 16 µg/mL (by protocol). actives 0.25% (n = 86,000). Clostridium difficile clinical isolate growth, OD600, 24 h; stronger effect = lower value;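 active = mean growth activity at or below -80% and every replicate also at or below -80%; inconclusive = mean at or below -80% but some replicate above -80%; inactive = mean growth activity above -80%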
T cruzi growth: blocks T. cruzi growth in NIH3T3 culture | inhibition, % at 8.34 µM | T. cruzi beta-gal in NIH3T3, GalScreen luminescence, 90 h | actives 5.9% (n = 77,000) | AID 624255;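 active = mean inhibition above about 93%, with at least 55% of replicates each passing it, limit read from the data, passing the limit was not always enough; inconclusive = only one of those two conditions holds; inactive = neither condition holds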
Hits are given with their value; - = inactive; ? = inconclusive; . = no result given.

SMILES	Pf Dd2 growth	C diff HTS	T cruzi growth
C[C@@H]1CCCCO[C@@H](CN(C)C(=O)Nc2cccc3ccccc23)[C@H](C)CN([C@@H](C)CO)C(=O)c2cc(NC(=O)Cc3ccccc3)ccc2O1	-81	-	-
CC=Cc1ccc2n(c1=O)C[C@H]1[C@H](CO)[C@@H](C(=O)NCCC)[C@@H]2N1C(=O)c1ccccc1F (mixture of isomers)	-	-	-
COC(=O)C[C@@H]1CC[C@@H]2[C@@H](COc3ccc(NC(=O)c4cnccn4)cc3C(=O)N2C)O1	-	-	-
COc1ccccc1NC(=O)N[C@@H]1CC[C@@H](CC(=O)N2CCC(Cc3ccccc3)CC2)O[C@H]1CO	-	-	.
C[C@H]1CN([C@@H](C)CO)S(=O)(=O)c2ccc(C3=CCCCC3)cc2O[C@@H]1CN(C)C(=O)C1CCC1	-	-	-
CCNC(=O)[C@H]1[C@H](CO)[C@H]2Cn3c(ccc(-c4ccccc4)c3=O)[C@H]2N1Cc1cc(F)ccc1F	-	-	-
O=S(=O)(c1ccccc1)N1CC2(C1)[C@H](c1ccccc1)[C@@H](CO)N2CC1CC1	-	-	.
COC(=O)[C@H]1[C@H](CO)[C@H]2Cn3c(ccc(-c4ccc(F)cc4)c3=O)[C@H]2N1C(=O)C1CC1	-	-	-
C[C@H](CO)N1C[C@H](C)[C@@H](CN(C)Cc2ccc3c(c2)OCO3)Oc2ccc(NC(=O)Nc3ccccc3)cc2CC1=O	-83.0	-	-
CCN(C[C@@H]1N[C@H](CO)[C@H]1c1ccc(-c2ccccc2)cc1)C(=O)COC	-	-	-
C[C@H](CO)N1C[C@H](C)[C@H](CN(C)S(=O)(=O)c2ccccc2)Oc2c(NC(=O)Nc3cccc4ccccc34)cccc2C1=O	-	-	.
O=C(NC[C@@H]1[C@H](c2ccccc2)[C@H](CO)N1C(=O)C1CC1)NC1CCCC1	-	-	-
CC(C)(C)[S@](=O)N1Cc2cc(C(=O)N[C@@H]3CCN(Cc4ccccc4)C3)nc(-c3cccc(-c4cccnc4)c3)c2[C@@H]1CCO	-87.8	.	-
C[C@@H](NC(=O)[C@H]1N[C@H]2c3ccc(C4=CCCCC4)c(=O)n3C[C@H]2[C@@H]1CO)c1ccccc1	-	-	-
C[C@@H]1CN([C@H](C)CO)C(=O)c2cccc(NC(=O)Nc3cccc4ccccc34)c2O[C@@H]1CN(C)Cc1ccc(C(=O)Nc2ccccc2N)cc1	-92	-	.
CCCC(=O)N1CC2(C1)CN(Cc1ccc(Cl)cc1)[C@@H](CO)c1[nH]c3cc(OC)ccc3c12	-92	-	.
C[C@@H]1CCCCO[C@H](CN(C)C(=O)Nc2cccc3ccccc23)[C@@H](C)CN([C@H](C)CO)C(=O)c2cc(NC(=O)Cc3ccccc3)ccc2O1	-	-	-
CC(=O)N(C)C[C@@H]1Oc2ncc(/C=C/c3ccccc3)cc2C(=O)N([C@@H](C)CO)C[C@@H]1C	-	-	-
CCCNC(=O)Nc1ccc2c(c1)OC[C@@H](C)N(Cc1cncnc1)C[C@H](C)[C@@H](OC)CN(C)C2=O	-	.	-
CCNC(=O)C[C@@H]1CC[C@H]2[C@H](COc3ccc(NC(=O)Nc4cccc(Cl)c4)cc3C(=O)N2C)O1	-	-	-
O=C(C[C@@H]1CC[C@@H]2[C@H](COC[C@H](O)CN2C(=O)Nc2ccc(Cl)c(Cl)c2)O1)NCc1ccc(F)cc1	-	-96	-
CCCN(C)C[C@H]1Oc2ncc(C#Cc3ccc(OC)cc3)cc2C(=O)N([C@H](C)CO)C[C@H]1C	-84.0	-	.
C[C@H]1CCCCO[C@@H](CN(C)CC2CCCCC2)[C@@H](C)CN([C@@H](C)CO)C(=O)c2cc(NC(=O)CCCN(C)C)ccc2O1	-89	-	-
O=C(C[C@@H]1CC[C@@H]2[C@H](COC[C@@H](O)CN2C(=O)c2ccccc2F)O1)NCc1ccc(-c2ccccc2)cc1	-86	-	.
CO[C@H]1CN(C)C(=O)c2cc(NC(=O)c3cnccn3)ccc2OC[C@@H](C)N(CCc2ccccc2)C[C@@H]1C	-	.	.
C[C@H](CO)N1C[C@H](C)[C@H](CN(C)Cc2ccc(Oc3ccccc3)cc2)Oc2ccc(NC(=O)Cc3cn(C)c4ccccc34)cc2CC1=O	-83	-	-
CCC(=O)N(C)C[C@H]1Oc2cc(C#CC3CC3)ccc2S(=O)(=O)N([C@@H](C)CO)C[C@H]1C	-	.	-
CN(C)C(=O)c1cccc(-c2ccc([C@@H]3[C@@H](CO)N4CCCCN(C(=O)C5CCCC5)C[C@H]34)cc2)c1	-	-	-
